Screening data: PubChem, National Center for Advancing Translational Sciences (NCATS)
EPAC2 antagonist: qHTS for Antagonist of cAMP-regulated guanine nucleotide exchange factor 2 (EPAC2): primary screen. Potency, µM (top dose mostly 114 µM), for inactives: at the top dose activity, negative = inhibition, hits mostly inhibitors. AID 720708, 2013. Rap guanine nucleotide exchange factor 4 (Homo sapiens), Q8WZA2. EPAC2 GEF exchange of Rap1B-BODIPY-GDP, fluorescence. actives 0.18% (n = 360,000); also: % is scaled to controls: 0 for no effect and ±100 for the full control effect; nearly all actives have a fitted effect of over 45% in size
EPAC1 agonist: qHTS for Agonist of cAMP-regulated guanine nucleotide exchange factor 3 (EPAC1): primary screen; EPAC1 agonist qHTS, biochemical assay; response scale: 100% = response to 6.5 mM cAMP; Potency, µM (doses to about 154 µM), inactives show top-dose activation, hits mostly activators; actives 0.073% (n = 360,000); AID 720707, 2013; also: nearly all actives have a fitted effect of over 60% in size
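EPAC1 100 nM, Rap1B–BODIPY-GDP 250 nM, unlabeled GDP 50 uM; compound titration; 5 min RT; kinetic read ex480/em540 at 5-min intervals ×30 min; data normalized to 6.5 mM cAMP agonist control.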
BRCA1 expr up: qHTS Assay to Identify Small Molecule Activators of BRCA1 Expression; MCF7-BRCA1-FFLuc reporter, luminescence, 48 h; response scale: scaled: vehicle 0%, 10 µM genistein 100%; Potency, µM (titrated, usually from 46.1 µM), for the others: at the highest dose activation, actives largely listed as activators; actives 1.1% (n = 380,000); AID 624202, 2012; also: nearly all actives have a fitted effect of over 80% in size
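48 h compound treatment of MCF7-BRCA1-FFLuc cells (phenol-red free MEM, 37 °C), then 15 min with luciferase substrate and luminescence imaging.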
EPAC2 agonist: qHTS for Agonist of cAMP-regulated guanine nucleotide exchange factor 4 (EPAC2): primary screen. Rap guanine nucleotide exchange factor 4 (Homo sapiens), Q8WZA2. actives 0.079% (n = 360,000). Potency, µM (titrated, usually from 154 µM), for the others: at the highest dose activation, usual class: activators. EPAC2 activation, biochemical qHTS; response scale: 100% = 6.5 mM cAMP response; also: nearly all actives have a fitted effect of over 50% in size
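Compounds were added across a concentration range to EPAC2 (100 nM), RAP1B-BODIPY-GDP (250 nM) and GDP (50 uM). After 5 min at room temperature, fluorescence was recorded at 5-min intervals for 30 min.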
RGS4 inhibitor: Inhibitors of Regulator of G Protein Signaling (RGS) 4: qHTS. Transcreener GDP fluorescence polarization, RGS4-accelerated GTP hydrolysis. actives 0.039% (n = 390,000). Regulator of G-protein signaling 4 (Homo sapiens), P49798. Potency, µM (top dose mostly 114 µM), for inactives: at the top dose activity change, negative = inhibition, hits mostly inhibitors; also: % is scaled to controls: 0 for no effect and ±100 for the full control effect; nearly all actives have a fitted effect of over 75% in size
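MLSMR compounds (23 nl, pin-transferred) preincubated 10 min at room temperature with a 500nM (2x) first reagent, then RGS4 at 900nM (2x) plus Transcreener GDP mix added; fluorescence polarization (620/688 nm) read before and after 90 min at 30 °C.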
EPAC1 antagonist: qHTS for Antagonist of cAMP-regulated guanine nucleotide exchange factor 3 (EPAC1): primary screen; EPAC1 GEF assay, Rap1b-BODIPY-GDP exchange fluorescence; actives 0.14% (n = 360,000); AID 720709, 2013; Rap guanine nucleotide exchange factor 3 (Homo sapiens), O95398; Potency, µM (top dose mostly 115 µM), without a hit: at the highest dose activity change, negative = inhibition, actives largely listed as inhibitors;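 also: plate controls were vehicle for no effect and positive control for full effect; nearly all actives have a fitted effect of over 50% in size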
Starred values were filed as active, the others as inactive; u = inconclusive; x = no result shown; [ ] = dose if it differs, or a comment. Sampled rows, rich in hits. Any-hit rate of the full collection: about 1.3%. Calls follow the shape of the dose curve; as a rule, active = well fitted curve in the direction sought with a large enough effect; inconclusive = small, poorly fitted or top-dose-only effect, or another doubt; inactive = no such curve, though single readings can be large; an effect the other way counts as inactive or inconclusive. Potency is read from the fitted curve at half-maximal effect.

SMILES	EPAC2 antagonist	EPAC1 agonist	BRCA1 expr up	EPAC2 agonist	RGS4 inhibitor	EPAC1 antagonist
COc1ccccc1C1=NOC(CN2C(=O)c3ccccc3S2(=O)=O)C1 (configuration not stated)	-4%	-1%	u	1%	20%	-11%
O=C(NCCc1ccccc1)C(=O)c1c[nH]c2ccccc12	0%	2%	85%	-3%	-7%	-13%
CCOC(=O)N1CCN(C(=O)c2ccc3c(c2)sc2nc(-c4ccccc4)cn23)CC1	-1%	4%	10µM*	8%	5%	-10%
Cc1cc2oc(=O)cc(CN(C)Cc3cccc(F)c3)c2cc1C	-29%	10%	11µM*	12%	-10%	2%
O=C(N/N=C/c1ccccn1)NC12CC3CC(CC(C3)C1)C2	-2%	-7%	4µM*	3%	-4%	-2%
CCOc1ccc(NC(=O)CCc2c(C)nn(-c3ccc(N4CCCCC4)nn3)c2C)cc1	0%	4%	11µM*	-2%	-4%[56.9 µM]	5%
CCC(CO)Nc1ccn2nc(-c3cccs3)cc2n1 (configuration not stated)	7%	-3%	5.6µM*	13%	x	-13%
COc1ccc2oc(C(=O)NCCC(C)C)c(C)c2c1	-4%	-4%	7.1µM*	6%	-12%	-9%
CC(=O)c1ccc(N2CCN(c3ncccn3)CC2)cc1	-4%	9%	10µM*	0%	9%	-10%
Cc1ccc(Sc2cnc3ccccc3n2)cc1	18%	5%	7.1µM*	14%	4%	2%
N#Cc1nc(COc2cccc(Cl)c2)oc1N1CCCC1	-8%	4%	-21%	15%	15%	-14%
COc1ccc(N2C(=O)c3ccccc3NC2c2ccc(OC)c(CSc3ccccn3)c2)cc1 (configuration not stated)	-4%	-1%	67%	-4%	10%	4%
COc1cc([N+](=O)[O-])ccc1-c1ccc(/C=C2\C(=O)ON=C2c2ccccc2)o1	50µM*	10%	0%	13%	u	-12%
CCCCc1ccc(NC(=O)CC(C)(C)C)cc1	1%	-10%	13µM*	-5%	-3%	-27%
Cc1ccc(CNS(=O)(=O)c2ccc(CN3C(=O)c4cccnc4C3=O)s2)o1	0%	13%	-1%	5%	-27%[56.9 µM]	-12%
CS/C(N)=N/N=C/c1ccc([N+](=O)[O-])cc1	-5%	1%	11µM*	-5%	u	-2%
COc1ccccc1C(=O)COC(=O)c1cc(=O)[nH]c2ccccc12	-2%	1%	-1%	-4%	-3%	5%
S=C(c1ccc(-c2cccc(Cl)c2)o1)N1CCOCC1	-1%	13%	3.5µM*	12%	u	-2%
COc1ccc(/C(N)=N/OC(=O)Cc2cccs2)cc1	-7%	14%	8.9µM*	17%	-2%	-9%
COc1ccc(-c2cc(=O)c3cc(OC)ccc3[nH]2)cc1	12%	-9%	u	-2%	6%	-10%
O=S(=O)(c1ccc(Br)cc1Cl)N1CCN(CCO)CC1	5%	-6%	21%	-1%	3%	-1%
CCOc1ccc(C(=O)c2nc3c(n2O)CCCC3)cc1	-15%	6%	44%	-16%	13%	-12%
CN(C)S(=O)(=O)c1ccc(C(=O)Nc2ccc3ncccc3c2)cc1	-3%	-4%	13µM*	2%	-17%	-1%
Cc1ccc2oc3c(c(=O)c2c1)C(c1cccc(O)c1)N(Cc1ccccc1Cl)C3=O (configuration not stated)	x	x	x	x	0%	x
CCOC(=O)C(C(=O)OCC)C1N=C(N)N=C2Oc3ccccc3N21 (configuration not stated)	-8%	5%	13µM*	10%	-1%	-15%
SMILES	EPAC2 antagonist	EPAC1 agonist	BRCA1 expr up	EPAC2 agonist	RGS4 inhibitor	EPAC1 antagonist
CNc1ccc(/C=C\CCCO)cn1	7%	15%	10µM*	4%	x	-3%
CCc1ccc(-c2nnn(CCC#N)n2)cc1	-12%	4%	13µM*	6%	17%	-8%
CN1CC=C2C(C#N)=C(N)C(C#N)(C#N)[C@H](c3cccs3)[C@H]2C1	-4%	21%	7%	16%	-21%	-8%
CCN(C[C@H]1N[C@@](CC)(C(=O)OC)[C@H]2C(=O)N(Cc3ccccc3)C(=O)[C@@H]12)C(=O)NC(C)C	6%	12%	-3%	3%	17%	12%
NS(=O)(=O)c1cccc(NC(=O)CCSc2ccccc2Cl)c1	-13%	0%	10µM*	-5%	-4%	0%
COc1ccc(C(=O)Nc2nc3ccc(OC)cc3s2)cc1	-3%	9%	2.2µM*	2%	5%	-2%
Cc1ccc(S(=O)(=O)n2cnc3ccccc32)cc1	-4%	13%	1%	5%	14%	12%
COc1ccc(CNS(=O)(=O)c2cnc(N)nc2)cc1	x	x	x	x	-9%	x
CCOc1ccc(-c2nc(SC(C(C)=O)C(=O)N(C)C)c3c(=O)n(C)c(=O)n(C)c3n2)cc1 (configuration not stated)	x	x	x	x	22%	x
OCc1cn(-c2ccccc2)nc1-c1ccco1	1%	8%	u	6%	-45%	3%
O=[N+]([O-])c1cc(Cl)ccc1-c1nc(-c2ccncc2)no1	4%	8%	86%	8%	22%	3%
CCc1ccccc1NC(=O)COc1ccc2c(c1)OCO2	-23%	-3%	0%	7%	-43%	5%
CN(c1ccccc1)c1nc(N)c([N+](=O)[O-])c(N2CCCCC2)n1	u	-12%	36%	10%	-17%	0%
Cc1c(C(=O)NCc2ccc3c(c2)OCO3)cccc1[N+](=O)[O-]	1%	-13%	-1%	4%	-43%	-23%
CC1=NN(c2ccccc2)C(=O)/C1=C/c1ccc(Cl)cc1	18%	-2%	-11%	10%	u	-16%
O=C(COC(=O)CNC(=O)c1ccccc1)NC12CC3CC(CC(C3)C1)C2	3%	3%	-18%	7%	x	-4%
CC1(C)CC(NCc2ccccc2)CCO1 (configuration not stated)	2%	2%	14%	9%	19%	14%
Cc1cc(N2CCOCC2)nc2ccc(NC(=S)N3CCN(c4ccccc4)CC3)cc12	4%	-3%	33%	-3%	-4%[11.4 µM]	-28%
O=C(/C=C/c1ccc([N+](=O)[O-])cc1)Nc1cccc(C(=O)Nc2ccccc2C(=O)O)c1	21%	-3%	-22%	-3%	-43%	28µM*
